# HCMV inh – blocks human cytomegalovirus replication; HFF cells, HCMV-luciferase reporter, 72 h; hits give low values; hit rate 4.5% among 410,000; activity change, negative = inhibition, % at 57.5 µM; in the data active = activity change below about -60%; inconclusive = no clear call, values can overlap the other calls; inactive = above about -39%
#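 Luciferase read-out from HCMV-luciferase-infected HFFs (MOI 1 PFU/cell) 72 h post infection at 37C; compounds added after 16 h cell attachment; activity normalized between buffer-only basal and Salinomycin (10uM) inhibitor controls.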
# VACV Venus inh – inhibitors of vaccinia virus (Venus reporter); Vaccinia virus Venus reporter expression, fluorescence; Potency, µM (top dose mostly 36.5 µM), for the others: top-dose activity change, negative = inhibition, most hits filed as inhibitors; hit rate 0.46% among 330,000; calls by dose curve; tested in A549 cells; also: potency is read from the fitted curve at half-maximal effect; nearly all actives have a fitted effect of over 30% in size
# Vaccinia mCherry – vaccinia inhibition (mCherry reporter); Vaccinia virus mCherry reporter infection, fluorescence; Potency, µM (highest dose often 36.5 µM), without a hit: at the highest dose activity change, negative = inhibition, most hits filed as inhibitors; hit rate 0.63% among 310,000; AID 720579; calls by dose curve; tested in A549 cells; also: potency is read from the fitted curve at half-maximal effect; nearly all actives have a fitted effect of over 35% in size
# HCV inhibitor – inhibitors of hepatitis C virus infection; hit rate 3.4% among 340,000; AID 651820; Potency, µM (titrated, usually from 41.8 µM), for the others: at the highest dose activity change, negative = inhibition, hits mostly inhibitors; Huh7.5.1 HCVcc-Cre infection, luciferase reporter, 44 h; also: potency is read from the fitted curve at half-maximal effect
#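 Whole-lifecycle infectious HCVcc-Cre system; cells 1,000/well, compound then virus (~0.5 moi) added 4 h after plating, 44 h culture. Luciferase read 15 sec following 15 min substrate incubation, room temp.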
# FMDV antiviral – foot and mouth disease virus antiviral activity | AID 1159524 | Potency, µM (titrated, usually from 57.9 µM), without a hit: at the highest dose activity change, negative = inhibition, actives largely listed as inhibitors | hit rate 1.2% among 410,000 | FMDV antiviral cell-based qHTS; calls by dose curve; tested in HEK293T cells; also: read-out not given here; potency is read from the fitted curve at half-maximal effect; nearly all actives have a fitted effect of over 45% in size
# Sm TGR inh – blocks Schistosoma mansoni thioredoxin glutathione reductase; AID 485364; purified TGR, DTNB reduction, TNB absorbance 405 nm; hit rate 3% among 360,000; Potency, µM (series often up to 114 µM), for inactives: at the highest dose activity change, negative = inhibition, usual class: inhibitors; Q962Y6; also: potency is read from the fitted curve at half-maximal effect; nearly all actives have a fitted effect of over 60% in size
#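 First, TGR (20 nM dispensed) and NADPH were mixed with compound. Second, a 15 min room-temperature incubation followed. Third, further NADPH and then DTNB were added to start the reaction. Finally, TNB absorbance was monitored kinetically.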
# * hit, by the source's call; i = inactive; u = inconclusive; x = no result given; [ ] = remark or other dose. Rows were chosen to be rich in hits. Some 9.3% of all compounds tested hit in one or more screens of this group. Unless noted, calls follow the shape of the dose curve; as a rule, active = well fitted curve in the direction sought with a large enough effect; inconclusive = small, poorly fitted or top-dose-only effect, or another doubt; inactive = no such curve, though single readings can be large; an effect the other way counts as inactive or inconclusive. % is scaled to controls: 0 for no effect and ±100 for the full control effect.
SMILES,HCMV inh,VACV Venus inh,Vaccinia mCherry,HCV inhibitor,FMDV antiviral,Sm TGR inh
COc1cccc(NC(=O)N2CCc3nc(Nc4ccc(C(C)C)cc4)ncc3C2)c1,-69*,u,-2%,x,-14%,x
COC(=O)c1ccc(OCC2NCCc3cc(OC)c(OC)cc32)cc1 (stereo not drawn),x,x,x,0%,u,0%
CCOC(=O)N1CCc2c(sc(NCc3ccc(OCC)cc3)c2C(=O)Nc2ccc(OC)cc2OC)C1,-80*,-9%,-14%,x,u,-26%
CCOC(=O)C1=C(c2ccccc2)NC(SCC(=O)Nc2ccc(C)cc2)=C(C#N)C1c1ccco1 (stereo not drawn),-1,u,-16%,u,-21%,-11%
Cc1nnc(SCC(=O)NCC2CCCO2)n1-c1ccccc1 (stereo not drawn),20,x,x,15%,-19%,1%
CC1(C)Cc2ccccc2C(c2cc3ccccc3oc2=O)=N1,-70*,u,x,-11%,-16%,-27%
O=C(O)c1ccc(S(=O)(=O)c2ccc([N+](=O)[O-])cc2[N+](=O)[O-])cc1,-22,x,x,-23%,-29%,0.1µM*
COc1cc(F)ccc1CN1CCC(C(=O)Nc2ccc(Oc3ccccc3)nc2)CC1,0,-22%,i,10µM*,u,-1%
O=C(Cc1ccc(-n2c(=S)[nH]c3ccccc3c2=O)cc1)N1CCC(N2CCCCC2)CC1,-16,x,x,16%,-25%,0%
COc1cc(/C=C/C(=O)N(Cc2ccccc2)c2ccccn2)cc(OC)c1OC,22,-18%,-25%,-25%,-3%,4%
NC(=O)NC(Cc1ccccc1)C(=O)Nc1ccc(S(N)(=O)=O)cc1 (stereo not drawn),-27,-11%,x,18%,-4%,-2%
O=C(c1ccc(Cn2c(=O)[nH]c3ccccc3c2=O)cc1)N1CCN(c2ccccn2)CC1,10,-20%,-14%,-16%,0%,-5%
COc1cc2ccccc2cc1C(=O)NCCCN1CCOCC1,-15,10%,-11%,-24%,5%,-13%
Cc1csc(SCC(=O)Nc2cccc(S(=O)(=O)N3CCOCC3)c2)n1,109,-8%,i,-19%,15%,3%
FC(F)Oc1ccc(NC(=S)NCc2ccccc2)cc1,-36,u,-2%,1%,36%,-31%
O=C1C2C(C(=O)N1/N=C/c1ccc([N+](=O)[O-])o1)C1C=CC2C12CC2 (stereo not drawn),-5,-8%,-17%,11%,u,u
O=C(C1CCN(S(=O)(=O)c2cccc3cccnc23)CC1)N1CCN(c2ccc(Cl)cc2)CC1,-79*,-24%,8%,11µM*,-30%,-10%
COc1cc2[nH]c(=S)nc(NC3CCCCCC3)c2cc1OC,-74*,0%,i,u,u,1%
Cc1ccc2nc(N/N=C/c3ccco3)cc(C)c2c1,78,x,x,u,35%,5%
COc1ccc(-c2cc(C(F)(F)F)n3nc(C(=O)Nc4ccc(Cl)cc4C(F)(F)F)cc3n2)cc1OC,29,-2%,-11%,x,-20%,-2%
C[C@@H]1Cc2c(O)c(O)cc(O)c2C(=O)O1,x,2%,-4%,-7%,-10%,u
COc1ccccc1CCNC(=O)C(=O)NCC(c1ccco1)S(=O)(=O)c1ccc(F)cc1 (stereo not drawn),-15,-16%,-6%,x,-17%,18µM*
CCCCN(C(=O)C1COc2ccccc2O1)c1c(N)n(CCC)c(=O)[nH]c1=O (stereo not drawn),-9,x,x,14%,-24%,x
Cc1c(NC(=O)c2cccc(-c3cc4ccccc4oc3=O)c2)cccc1-c1nc2ncccc2o1,-68*,-20%,-9%,u,-23%,6%
Nc1ncnc2c1ncn2C1CCCO1 (stereo not drawn),-73*,-3%,-26%[87.9 µM],-4%,-22%,-4%
SMILES,HCMV inh,VACV Venus inh,Vaccinia mCherry,HCV inhibitor,FMDV antiviral,Sm TGR inh
COc1ccc(CC(=O)OCC(=O)NNC(=O)c2ccccc2)cc1,u,x,x,5%,-20%,x
NC(=O)c1ccccc1NC(=O)Nc1cccc(Cl)c1Cl,-30,-15%,-22%,-3%,18%,-1%
COc1cc2[nH]c(=S)nc(NCCc3ccc(S(N)(=O)=O)cc3)c2cc1OC,9,-14%,-4%,3%,-12%,14µM*
CCc1ccccc1OCCSc1nnc(-c2cc(OC)c(OC)c(OC)c2)o1,6,2%,-7%,x,-18%,-13%
O=c1c2ccccc2[se]n1-c1ccccc1,-67*,-9%,-3%,-4%[8.37 µM],11%,u
Cc1ccc(C(=O)N2CCCCC2)cc1S(=O)(=O)N1CCCC1,7,x,x,-1%,37%,-16%
COc1ccc(/C(N)=N/OC(=O)C2CCCCC2)cc1,25,x,x,-1%,8%,89µM*
CC1CC(C)CN(C(=O)C(C)N2CCN(S(=O)(=O)c3ccc(Br)s3)CC2)C1 (stereo not drawn),-19,-14%,-21%,u,u,x
CC(O)C(NS(=O)(=O)c1ccc(Cl)cc1)C(=O)OCc1nnc(-c2ccccc2)o1 (stereo not drawn),-17,-13%,x,8%,0%,5%
COc1ccc([C@@H]2[C@@H]3C(=O)N(C(C)(C)C)C(=O)[C@@H]3[C@]3(Cc4ccccc4)C(=O)N(c4cccc(Cl)c4)C(=O)N23)cc1,-6,-10%,-20%,23%,-19%,3%
CCOc1cc(CNc2ccc(O)cc2)ccc1OCc1ccc(Cl)cc1,-21,-14%,-2%,x,-18%,45µM*
CCOC(=O)[C@H]1[C@H]2COc3ccc(OC)cc3[C@@H]2N2C(=O)c3cc(C)ccc3NC(=O)[C@@]12C,-62*,-23%,i,-17%,-12%,0%
CC1(C(=O)Nc2ccc3ccccc3c2)CCC(=O)N1CC(F)(F)F (stereo not drawn),17,-7%,18%,x,-4%,x
CCc1ccc(-c2cc3c(=O)n(CC(=O)NCCCN4CCN(C)CC4)ncn3n2)cc1,-9,-20%,-18%,u,13%,-11%
CCOc1ccccc1C(=O)Nc1ccc(S(=O)(=O)N2CCOCC2)cc1,-11,u,x,13µM*,-16%,-9%
Oc1ccc(/C=N/NC(=S)Nc2cccnc2)cc1O,82,-12%,-10%,-3%,u,-17%
COCC(=O)O[C@]1(CCN(C)CCCc2nc3ccccc3[nH]2)CCc2cc(F)ccc2[C@@H]1C(C)C,-98*,u,-17%,u,u,-22%
COc1cccc(CNCCc2ccc3c(c2)OCO3)c1OC,-22,x,x,4%,2%,40µM*
CCOC(=O)c1sc2nc(CC(=O)OC)nc(N3CCN(c4ccc(OC)cc4)CC3)c2c1C,18,2%,-8%,u,u,9%

# Assay outcomes: PubChem BioAssay, National Center for Advancing Translational Sciences (NCATS)
